# Unmarked numbers belong to inactive results.
# Target: USP16 (UniProt Q9Y5T5)
# Assay: log2 ratio of Biotin-Ahx-Ub-VS probe labelling (fragment/DMSO); higher = less target engagement (more negative = stronger competition), active = hit call of the paper (q ≤ 0.05, log2 ratio ≤ -1)
# Settings: compound concentration: 200 uM; treatment time: 3 h
# Summary of the method: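 HEK293T lysate (495 µg per sample, in Tris/CHAPS/IGEPAL buffer with protease inhibitors) was treated in triplicate with fragment at 200 µM or with DMSO for 3 h. It was then treated with Biotin-Ahx-Ub-VS (0.5 µM final) for 1 h. Labelled DUBs were NeutrAvidin-enriched, digested with LysC and trypsin, and run by diaPASEF LC-MS/MS. Spectronaut label-free quantities were global-median-normalised. Values are average log2 ratios fragment/DMSO by unpaired t-test, using proteins with ≥2 unique peptides.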
# Sequence of USP16 (Q9Y5T5 whole entry, looked up, the tested form may be a part): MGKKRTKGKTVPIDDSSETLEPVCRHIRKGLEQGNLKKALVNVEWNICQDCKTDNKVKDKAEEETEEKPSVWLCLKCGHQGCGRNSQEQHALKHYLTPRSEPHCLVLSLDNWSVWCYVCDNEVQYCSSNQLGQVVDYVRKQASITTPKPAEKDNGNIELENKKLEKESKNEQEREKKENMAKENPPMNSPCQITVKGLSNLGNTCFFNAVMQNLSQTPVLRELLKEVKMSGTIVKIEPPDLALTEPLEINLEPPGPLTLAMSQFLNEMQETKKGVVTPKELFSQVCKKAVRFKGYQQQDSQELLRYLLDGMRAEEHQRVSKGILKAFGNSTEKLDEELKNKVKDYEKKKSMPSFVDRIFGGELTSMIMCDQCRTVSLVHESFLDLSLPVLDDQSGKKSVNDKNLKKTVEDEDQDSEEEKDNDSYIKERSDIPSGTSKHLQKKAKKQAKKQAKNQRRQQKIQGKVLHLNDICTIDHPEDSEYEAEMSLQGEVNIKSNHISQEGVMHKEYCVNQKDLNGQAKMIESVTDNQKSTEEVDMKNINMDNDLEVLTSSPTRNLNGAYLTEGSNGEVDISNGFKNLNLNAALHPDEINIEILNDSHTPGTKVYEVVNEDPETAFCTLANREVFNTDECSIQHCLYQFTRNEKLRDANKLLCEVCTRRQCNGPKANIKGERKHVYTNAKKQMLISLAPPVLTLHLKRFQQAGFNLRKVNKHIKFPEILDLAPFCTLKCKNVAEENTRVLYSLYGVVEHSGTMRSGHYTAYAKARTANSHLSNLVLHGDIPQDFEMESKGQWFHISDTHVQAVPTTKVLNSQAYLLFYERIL
row,Structure (SMILES),log2 ratio of Biotin-Ahx-Ub-VS probe labelling
1,COc1cc(Cl)c(C)cc1NC(=O)CCl,-0.634
2,Cl.O=C(CCl)N1CCN(Cc2ccccc2)CC1,-0.587
3,Cc1nc(CN2CCN(C(=O)CCl)CC2)cs1,-0.55
4,O=C(CCl)Nc1cc(Cl)ccc1C(=O)O,-0.669
5,CN(C(=O)CCl)c1nc2ccccc2s1,0.0425
6,O=C(CCl)NCCc1cccc2ccccc12,-0.496
7,CCCn1nccc1NC(=O)CCl,-0.307
8,CNC(=O)C1CCN(C(=O)CCl)CC1,0.31
9,O=C(CCl)N1CCOC(c2cccc(F)c2)C1 (stereo not given),0.0465
10,Cc1c(C#N)c(NC(=O)CCl)n(Cc2ccco2)c1C,-0.818
11,O=C(CCl)N1CCC(C(=O)N2CCCCCC2)CC1,-0.164
12,CN1C(=O)c2ccc(NC(=O)CCl)cc2C1=O,-0.455
13,C[C@H]1CN(C(=O)CCl)CCN1C(=O)c1cnn(C)c1.Cl,-0.146
14,CC1(NC(=O)CCl)CCS(=O)(=O)C1 (stereo not given),0.0352
15,O=C(CCl)NCc1ccc(Cl)cc1,-0.354
16,O=C(CCl)Nc1ccc(N2CCCC2=O)cc1,0.0122
17,Cc1ncsc1CCNC(=O)CCl,0.106
18,Cc1cccc(C)c1NC(=O)CCl,-0.0305

row,Structure (SMILES),log2 ratio of Biotin-Ahx-Ub-VS probe labelling
1,Cc1cccc(C(CNC(=O)CCl)N2CCOCC2)c1.Cl (stereo not given),-0.147
2,Cc1cccc(NC(=O)CCl)c1C,-0.691
3,Cc1cc(C2CCCN2C(=O)CCl)nn1C.Cl (stereo not given),-0.631
4,O=C(CCl)N1CCCC2CCCCC21 (stereo not given),-0.257
5,Cc1cccc(N2CCC(NC(=O)CCl)C2=O)c1 (stereo not given),-0.021
6,CC(O)CC1CCN(C(=O)CCl)CC1 (stereo not given),-0.771
7,Cc1nc(CC2CCN(C(=O)CCl)CC2)no1,0.0849
8,CC1Cc2ccccc2N1C(=O)CCl (stereo not given),0.0877
9,O=C(CCl)Nc1cccc(C(=O)N2CCSCC2)c1,-0.0446
10,Cl.O=C(CCl)N1CCc2ncncc2C1,-0.106
11,NC(=O)C(Cc1ccccc1)NC(=O)CCl (stereo not given),0.0723
12,CC(NC(=O)CCl)c1csc(-c2ccccc2)n1.Cl (stereo not given),-1.03 (active)
13,Cc1ccc(CC(NC(=O)CCl)c2ccccn2)cc1.Cl (stereo not given),0.0921
14,O=C(CCl)N[C@H]1CCS(=O)(=O)c2ccccc21,-0.601
15,O=C(CCl)NCC(=O)N1CCCC1,0.0192
16,CC(C)n1nccc1NC(=O)CCl,-0.153
17,Cc1cc(CC(C)NC(=O)CCl)n[nH]1 (stereo not given),0.186
